Bioassay records from PubChem BioAssay.
TRPV1 potentiator – HTS Assay for Compounds that Act as Potentiators of the Vanilloid Receptor 1 | Transient receptor potential cation channel subfamily V member 1 (Homo sapiens), Q8NER1 | TRPV1-expressing cells, Fluo-8 calcium influx, capsaicin EC20 potentiation | potentiation, % at 8.33 µM | 0.02% of 320,000 active; in the data active = potentiation above about 80%; inconclusive = between about 30% and that limit; note: 0% is about no effect
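Cells expressing TRPV1 were dye-loaded with Fluo-8 and read kinetically: 10 s baseline, 3 min after compound (agonist portion), then 2 min after EC20 capsaicin (allosteric enhancer portion). Calcium-bound dye fluorescence at 480/520 nm.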
Gal4-VP16 FLuc – VP16 counterscreen qHTS for inhibitors of ROR gamma transcriptional activity | Drosophila S2 Gal4-VP16 UAS-luciferase, luminescence, 20 h | Potency, µM (doses to about 53.6 µM), for inactives: at the highest dose activity, negative = inhibition, usual class: inhibitors | 3.5% of 310,000 active | AID 2546, 2010;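 note: Gal4-VP16 expression switched on by copper sulfate through the metallothionein promoter; potency is the fitted concentration of half-maximal effect; % is set by controls: 0 for no effect and ±100 for the full control effect; nearly all actives have a fitted effect of over 50% in size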
uPA generation – qHTS for Inhibitors of Cell Surface uPA Generation; 0.31% of 330,000 active; Potency, µM (series often up to 38.3 µM), for the others: at the top dose activity change, negative = inhibition, hits mostly inhibitors; cell surface uPA generation assay, qHTS; active = well fitted inhibition curve with a large enough effect; inconclusive = small, poorly fitted or top-dose-only effect; inactive = no such curve, though single readings can be large or run the other way; tested in mouse RAW 264.7 cells; note: potency is the fitted concentration of half-maximal effect; % is set by controls: 0 for no effect and ±100 for the full control effect; nearly all actives have a fitted effect of over 55% in size
TRPV1 ag – HTS Assay for Compounds that Act as Agonists of the Vanilloid Receptor 1 | Transient receptor potential cation channel subfamily V member 1 (Homo sapiens), Q8NER1 | TRPV1-expressing cells, Fluo-8 calcium influx, agonist mode | activation, % at 8.33 µM | 0.19% of 320,000 active; in the data active = activation above about 80%; inconclusive = between about 30% and that limit; note: 0% is about no effect
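TRPV1-expressing cells were cultured overnight at 35.5C and loaded with Fluo-8 calcium dye for 40 to 90 min at room temperature. After a 10 s baseline, compound was added and calcium influx was read kinetically for 3 min (ex 480/em 520 nm).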
RORg inh – qHTS for inhibitors of ROR gamma transcriptional activity; Nuclear receptor ROR-gamma (Mus musculus), P51450; Drosophila S2 Gal4-RORgamma UAS-luciferase reporter, 20 h; Potency, µM (top dose mostly 53.6 µM), without a hit: top-dose activity change, negative = inhibition, most hits filed as inhibitors; 5.4% of 310,000 active; note: potency is the fitted concentration of half-maximal effect; % is set by controls: 0 for no effect and ±100 for the full control effect; nearly all actives have a fitted effect of over 60% in size
Target sequence (P51450 whole entry, looked up, the tested form may be a part): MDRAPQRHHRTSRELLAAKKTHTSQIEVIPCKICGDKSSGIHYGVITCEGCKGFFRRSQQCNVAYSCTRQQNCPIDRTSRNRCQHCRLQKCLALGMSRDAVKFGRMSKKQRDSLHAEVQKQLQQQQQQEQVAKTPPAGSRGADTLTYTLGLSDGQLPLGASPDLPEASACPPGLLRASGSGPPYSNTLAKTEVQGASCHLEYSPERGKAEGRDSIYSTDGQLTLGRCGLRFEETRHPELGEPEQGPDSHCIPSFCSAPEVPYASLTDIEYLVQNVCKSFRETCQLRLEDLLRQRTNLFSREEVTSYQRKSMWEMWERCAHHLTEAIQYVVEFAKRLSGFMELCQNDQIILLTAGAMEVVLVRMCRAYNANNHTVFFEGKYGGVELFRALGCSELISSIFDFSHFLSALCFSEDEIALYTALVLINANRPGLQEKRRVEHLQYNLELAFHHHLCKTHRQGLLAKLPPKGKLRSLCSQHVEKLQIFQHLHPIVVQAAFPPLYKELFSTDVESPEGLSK
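Using a luciferase readout, inhibitors were identified by reduced reporter activity in Drosophila cells coexpressing a copper-inducible Gal4–ROR gamma fusion and UAS-driven Photinus luciferase, incubated 20 hr after 700 uM copper sulfate.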
* hit, by the source's call; ? = inconclusive; · = no result shown; [ ] = dose if it differs, or a comment. Rows were chosen to be rich in hits. Some 5.8% of all compounds tested hit in one or more screens of this group. Unless noted, calls come from the whole dose curve; as a rule, active = well fitted curve in the direction sought with a large enough effect; inconclusive = small, poorly fitted or top-dose-only effect, or another doubt; inactive = no such curve, though single readings can be large; an effect the other way counts as inactive or inconclusive.

SMILES	TRPV1 potentiator	Gal4-VP16 FLuc	uPA generation	TRPV1 ag	RORg inh
O=C(NC(=S)Nc1ccc(NC(=O)c2cccs2)cc1)c1ccco1	-1	?	0%	2	?
Nc1ccccc1NC(=O)c1ccc(CNC(=O)OCc2cccnc2)cc1	·	4%	·	·	-35%
Cc1nn(C)c(Cl)c1NC(=O)OCc1ccc(Cl)cc1Cl	-6	8.9µM*	-5%	8	?
O=C(Nc1ccc(Br)cc1)C1CC(O)CN1C(=O)Oc1ccccc1 (stereo unspecified)	8	4%	1%	-5	-23%
Oc1c(C(c2ccc(Cl)cc2)N2CCCC2)cc(Cl)c2cccnc12 (stereo unspecified)	-5	?	?	5	1.4µM*
CCNc1ccc(Br)cc(C(=O)/C=C/c2ccc(Cl)cc2Cl)c1=O	7	13µM*	-10%	3	5µM*
O=C(CSc1nnc(-c2ccncc2)n1-c1ccccc1)N1CCN(c2ccc(Cl)cc2)CC1	19	-16%	5%	-6	-8%
NC(=S)N=Nc1c(O)n(CCCl)c2ccc(Cl)cc12	4	3.5µM*	-3%	-3	0.79µM*
CCN(CC)CCCC(C)n1c(-c2ccccc2)nc2c(NC3CCCCC3)nc(C)nc21 (stereo unspecified)	·	-7%	·	·	-28%
O=C(CN(Cc1ccco1)C(=O)CNS(=O)(=O)c1ccc(F)cc1)NCc1ccccc1	5	-6%	-5%	0	43%
O=S1(=O)CC/C(=N\O)c2ccccc21	6	-21%	·	1	?
CCOc1ccc(CC(=O)NCc2cn3c(C)csc3n2)cc1	12	5%	1%	0	3%
CCOc1ccc(NC(=S)NCc2ccco2)cc1	-5	?	5%	14	14µM*
Cc1[nH]cnc1C(=O)N/N=C/c1c(Cl)cccc1Cl	-24	-6%	-9%	27	-20%
Cc1cccc(N(CC(=O)NCc2ccccc2)C(=O)CCC(=O)Nc2nccs2)c1	4	-2%	0%	2	-2%
O=C(NC(=S)N1CCc2ccccc21)c1ccccc1	8	0.5µM*	-1%	2	0.56µM*
O=C(/C=C/c1cccnc1)c1cc(F)ccc1O	·	?	-17%	·	-4%
COc1ccc(N2CCN(C(=O)c3ccccc3NS(=O)(=O)c3ccc(C)cc3)CC2)cc1	5	5%	-7%	-5	16%
CC(=O)N1CCC[C@@]2(CCN(Cc3ccccc3)C2)C1	·	9%	·	·	2%
COc1ccccc1Cn1c(CCCO)nc2ccccc21	4	13%	-2%	28	-31%
COc1cc2c(cc1OC)CN(c1nc(CN3CCOCC3)nc3sc4c(c13)CCCC4)CC2	-3	?	-20%	17	14µM*
CCOC(=O)/C(=C\c1ccc(OC(F)F)cc1)C1=Nn2c(nnc2-c2ccc(Cl)cc2)SC1	13	5.6µM*	-8%	8	6.3µM*
CO[C@H]1COC(=O)C/C=C\[C@H](C)[C@@H](OC)COC(=O)[C@@H](C)NC(=O)C/C=C\[C@@H]1C	·	-1%[10 µM]	·	·	12%[10 µM]
COc1ccc(S(=O)(=O)N2CCOC2CNC(=O)C(=O)NCc2ccccn2)cc1C (stereo unspecified)	6	1%	20%	-1	-3%
CCOc1ccc(-n2nc3ccc(N)cc3n2)cc1	1	-27%	10µM*	-1	-38%
Cc1cccc(NC(=O)c2ccc([N+](=O)[O-])o2)n1	-21	?	-13%	-2	11µM*
CCc1ccc(/C=N/NC(=O)c2cc(-c3ccccc3OC)nc3ccccc23)s1	8	4.5µM*	-7%	1	4µM*
O=C(Oc1cccc2cccnc12)c1ccc(Br)o1	0	?	1%	0	11µM*
